# The source made the active and inactive calls. Calls follow the shape of the dose curve; as a rule, active = well fitted curve in the direction sought with a large enough effect; inconclusive = small, poorly fitted or top-dose-only effect, or effect the other way, or another doubt; inactive = no such curve, though single readings can be large or run the other way.
# Biological target: Beta-2 adrenergic receptor (Homo sapiens) (UniProt P07550)
# Assay: qHTS validation assay of beta-arrestin-biased ligands of beta2-adrenergic receptor (AID 485366)
# Details: cell-based beta-arrestin recruitment to ADRB2, qHTS; series mostly up to 46.1 µM
# Source text: NIH Molecular Libraries Probe Production Network [MLPCN]
# NIH Chemical Genomics Center [NCGC]
# PI: Bryan Roth and Bob Lefkowitz
# The concept of biased agonism is an emerging concept of molecular pharmacology which proposes that seven transmembrane receptors (7TMRs) or G protein-coupled receptors (GPCRs), exist in multiple signaling conformations and complexes and that ligands (either agonists or antagonists) can induce signaling biased responses for distinct signal transduction cascades.
# Furthermore, accumulating evidence over the last decade has drawn attention to a novel function of beta-arrestins as signal transducers that scaffold various signaling molecules upon activation of 7TMRs. […] This beta-arrestin-biased signaling presumably leads to distinct physiological outcomes from those by G protein activation.
# Additionally, the active receptor conformations which […] on this beta-arrestin signaling are likely different from those activating G protein signaling
# The goal of this screening project will be to discover and optimize novel beta-arrestin-biased ligands for beta2-AR signaling. A luminescent cell-based assay for beta2-AR-mediated agonism, known as the Tango assay, has been validated in which ligand binding of a recombinant beta2-AR and subsequent recruitment of a recombinant beta-arrestin lead to the release of the transcriptional activator tTA, which upregulates transcription of a tTA-responsive luciferase gene. […] Compounds were screened as a concentration-titration series that ranged from 46 microM to 0.6 nM.
# NCGC Assay Protocol Summary:
# Tango cells were dispensed into white, solid, tissue-culture-treated 1536-well plates at 1500 cells/well in DMEM, containing 1% fetal bovine serum (FBS). Then, 23 nL of compounds or DMSO were delivered to each well using a pin tool. Plates were incubated at 37 degrees C, 5% CO2 for 18 hr. Then 2.5 uL luminescent substrate mix (in-house prepared: 150 mM Tris-Cl, pH 7.6, 3 mM MgCl2, 1% Triton X-100, 5 mM DTT, 0.5 mM CoA, 0.15 mM ATP, 0.44 mM D-luciferin, final concentrations) was added to each well. Plates were then incubated for 15 minutes at room temperature, and subsequently measured on a ViewLux plate reader for luminescent signal using a clear filter with a 10 second exposure and 2x binning. The %Activity was determined from the corrected luminescence values.
# Concentration-response curves were fitted to the signals arising from the resulting luminescence. The concentration-effect curves were then classified based on curve quality (r2), response magnitude and degree of measured activity, and compounds were subsequently categorized based on their curve class.
# Keywords: biased agonism, beta2-AR, beta-arrestin, GPCR, 7TMR, Tango, luminescence, MLSMR, MLPCN, NIH Roadmap, qHTS, NCGC
# Chain of Beta-2 adrenergic receptor (Homo sapiens) (P07550 whole entry, looked up): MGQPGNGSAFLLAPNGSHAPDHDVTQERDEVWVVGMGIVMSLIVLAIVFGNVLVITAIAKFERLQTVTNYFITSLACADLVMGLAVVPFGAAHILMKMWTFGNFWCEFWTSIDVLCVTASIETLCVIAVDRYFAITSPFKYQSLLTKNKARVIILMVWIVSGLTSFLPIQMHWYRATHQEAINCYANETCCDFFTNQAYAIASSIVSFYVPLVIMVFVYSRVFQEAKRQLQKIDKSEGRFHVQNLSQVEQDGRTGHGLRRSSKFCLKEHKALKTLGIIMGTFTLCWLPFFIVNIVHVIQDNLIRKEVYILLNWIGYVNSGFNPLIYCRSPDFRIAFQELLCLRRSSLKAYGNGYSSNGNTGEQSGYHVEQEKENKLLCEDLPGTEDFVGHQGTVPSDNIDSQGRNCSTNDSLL
row,SMILES,outcome
1,CC1CCN(CC[C@H]2CCCN2S(=O)(=O)c2cccc(O)c2)CC1,inactive
2,N=C(N)c1ccc(OCCCCCOc2ccc(C(=N)N)cc2)cc1 (tested in a mixture with another compound),inactive
3,COc1ccc(CCN(C)CCc2ccc(OC)c(OC)c2)cc1OC,inactive
4,NC(=O)CNCCC(c1ccccc1)c1ccccc1,inactive
5,CC(=O)[C@H]1CCC2C3CC=C4C[C@@H](OS(=O)(=O)O)CC[C@]4(C)C3CC[C@@]21C (stereo not given in full),inactive
6,Cc1ccc2c(c1)C(N1CCN(C)CC1)=Nc1cccnc1N2,inactive
7,CCC1(O)CC2CN(CCc3c([nH]c4ccccc34)[C@@](C(=O)OC)(c3cc4c(cc3OC)N(C)C3[C@]45CCN4CC=C[C@@](CC)([C@@H](OC(C)=O)[C@]3(O)C(=O)OC)[C@H]45)C2)C1 (stereo not given in full),inactive
8,CCCOC(=O)c1c(-c2ccccc2)nc(CC)c(C(=O)SCC)c1CCC,inactive
9,S=C(S)N1CCCC1,inactive
10,N[C@@H](Cc1ccc(O)c(I)c1)C(=O)O,inactive
11,CC(/C=C/c1cccc(Oc2ccc(F)cc2)c1)N(O)C(N)=O (stereo not given),inactive
12,CCSC(=N)N,inactive
13,O=C(O)C1=CCNCC1,inactive
14,CO/N=C(\C(=O)N[C@@H]1C(=O)N2C(C(=O)O)=C(CSc3nc(=O)c(O)nn3C)CSC12)c1csc(N)n1 (stereo not given in full),inactive
15,NC1CONC1=O (stereo not given),inactive
16,CNc1cc(NS(=O)(=O)c2ccc(N)cc2)nc(NC)n1,inactive
17,O=C(O)/C(=C/c1c(C(=O)O)[nH]c2cc(Cl)cc(Cl)c12)c1ccccc1,inactive
18,O=C(O)C1=CCCNC1,inactive
19,N#Cc1cc([N+](=O)[O-])c2sc(C(N)=O)[n+]([O-])c2c1,inactive
20,COc1ccc2c(c1)c(CC(=O)O)c(C)n2Cc1ccc(Cl)cc1,inactive

row,SMILES,outcome
1,Cc1nc(N=Nc2ccc(S(=O)(=O)O)cc2S(=O)(=O)O)c(COP(=O)(O)O)c(C=O)c1O,inactive
2,Cn1ccnc1,inactive
3,OC[C@H]1O[C@@H](n2cnc3cncnc32)[C@H](O)[C@@H]1O,inactive
4,Nc1ccc(-c2ccc3ccccc3n2)cc1,inactive
5,CCC1(O)CC2CN(CCc3c([nH]c4ccccc34)[C@@](C(=O)OC)(c3cc4c(cc3OC)N(C=O)C3[C@]45CCN4CC=C[C@@](CC)([C@@H](OC(C)=O)[C@]3(O)C(=O)OC)[C@H]45)C2)C1 (stereo not given in full),inactive
6,c1ccc(CN2CCC3(CCCc4ccccc43)CC2)cc1,inactive
7,Nc1nc2c(nc(Br)n2C2OC3COP(=O)(O)O[C@@H]3C2O)c(=O)[nH]1 (stereo not given in full),inactive
8,CCN(CC)CCCCCCCCOC(=O)c1cc(OC)c(OC)c(OC)c1,inactive
9,C=CCN1CCc2cc(O)c(O)cc2C(c2ccccc2)C1 (stereo not given),inactive
10,CCCC(=O)NCCc1c2n(c3ccc(OC)cc13)CCCc1ccccc1-2,inactive
11,C=CCN1CCc2c(cc(O)c(O)c2Br)[C@@H](c2ccccc2)C1,inactive
12,CN(C)S(=O)(=O)c1ccc2c(c1)/C(=C/c1cc3c([nH]1)CCCC3)C(=O)N2,inactive
13,CSC(=N)N,inactive
14,O=C1C2C=CC=CC2=NC(=S)N1CCN1CCC(=C(c2ccc(F)cc2)c2ccc(F)cc2)CC1 (stereo not given),inactive
15,CC[n+]1c(/C=C/C=C2/N(C)c3ccccc3C2(C)C)sc2ccccc21,inactive
16,Nc1ccc2c3c(cccc13)C(=O)NC2=O,inactive
17,NC(=O)c1ccccc1,inactive
18,NC(=O)CC[C@H](N)C(=O)O,inactive
19,CN(CC[C@@H](Oc1ccc(C(F)(F)F)cc1)c1ccccc1)CC(=O)O,inactive
20,CC[C@@H]1Cc2cc(O)ccc2C2=C1c1ccc(O)cc1C[C@H]2CC,inactive

# Reference: PubChem BioAssay (NCATS)
